Source: the supplement of paper PMC13380429

System: Vero E6 infected with SARS-CoV-2
Test: inhibition of SARS-CoV-2 cytopathic effect; higher = more antiviral protection, active = above 15
Settings: 48 h

Measured: inhibition of SARS-CoV-2 cytopathic effect

CC(CNC1CCCCC1)OC(=O)c1ccccc1 (stereo not given) [hexylcaine]
inactive: 1 nM 2.92% | 8.33 nM -0.38% | 100 nM -0.1% | 833.33 nM -11% | 10000 nM -2.93%

O=C(c1cccc(Cl)c1F)N1CCN(Cc2cccc(Nc3nccs3)n2)CC1
inactive: 1 nM -0.75% | 8.33 nM -9.29% | 100 nM 0.91% | 833.33 nM -4.51% | 10000 nM -1.08%

CNC(=O)c1ccc(C)c(-n2c(C)cc(OCc3ccc(F)cc3F)c(Br)c2=O)c1
inactive: 1 nM -1.52% | 8.33 nM -2.37% | 100 nM -3.51% | 833.33 nM -2.74% | 10000 nM -7.45%

CN/C(=N\c1ccc(C2=NNC(=O)CC2C)cc1)NC#N (stereo not given) [siguazodan]
inactive: 1 nM 1.52% | 8.33 nM 1.14% | 100 nM -0.26% | 833.33 nM 1.67% | 10000 nM -1.34%

CC(=O)N[C@H](Cc1ccc2ccccc2c1)C(=O)N[C@H](Cc1ccc(Cl)cc1)C(=O)N[C@H](Cc1cccnc1)C(=O)N[C@@H](CO)C(=O)N[C@@H](Cc1ccc(O)cc1)C(=O)N[C@H](CCCNC(N)=O)C(=O)N[C@@H](CC(C)C)C(=O)N[C@@H](CCCNC(=N)N)C(=O)N1CCC[C@H]1C(=O)N[C@H](C)C(N)=O [cetrorelix]
inactive: 1 nM -4.73% | 8.33 nM -2.29% | 100 nM 5.4% | 833.33 nM 5.13% | 10000 nM 8.43%

Nc1ncnc2c1ncn2[C@@H]1O[C@H](CO)[C@@H](O)[C@H]1O [adenosine]
inactive: 1 nM 2.02% | 8.33 nM 3.5% | 100 nM 0.67% | 833.33 nM -1.84% | 10000 nM 1.06%

CC(C)NCC(O)COc1ccc(COCCOC(C)C)cc1 (stereo not given) [bisoprolol]
inactive: 1 nM -5.27% | 8.33 nM -2.6% | 100 nM -2.42% | 833.33 nM -3.57% | 10000 nM -3.25%

O=C(O)CNC(=O)c1nc(Cl)c2ccccc2c1O
inactive: 1 nM 0.76% | 8.33 nM 0.65% | 100 nM 4.78% | 833.33 nM 2.19% | 10000 nM -0.7%

COc1cc(OC)c(NC(=O)Nc2cc(C)on2)cc1Cl
inactive: 1 nM 2.33% | 8.33 nM 0.81% | 100 nM 1.57% | 833.33 nM 4.04% | 10000 nM 2.62%

O=C(NCc1ccc(OC(F)(F)F)cc1)C1c2ccccc2C(=O)N1C1CCOCC1 (stereo not given)
inactive: 1 nM -3.69% | 8.33 nM -4.75% | 100 nM -1.62% | 833.33 nM -1.7% | 10000 nM 2.59%

Clc1cccc(Cl)c1CSc1nnc(-c2cnccn2)s1 [yoda-1]
inactive: 1 nM 1.9% | 8.33 nM 3.59% | 100 nM -0.57% | 833.33 nM 2.67% | 10000 nM 9.5%

CC=C1C(=O)C[C@H]2[C@@H]3CCC4=CC(=O)CC[C@]4(C)[C@H]3CC[C@]12C
inactive: 1 nM 0.03% | 8.33 nM -0.87% | 100 nM -1.56% | 833.33 nM -0.96% | 10000 nM 4.3%

CC(C)C[C@H](NC(=O)[C@@H](O)[C@H](N)Cc1ccccc1)C(=O)O [ubenimex]
inactive: 1 nM -0.51% | 8.33 nM -0.09% | 100 nM 2.6% | 833.33 nM 0.25% | 10000 nM 1.71%

COc1nc(C)cnc1NS(=O)(=O)c1cccnc1-c1ccc(-c2nnco2)cc1 [zibotentan]
inactive: 1 nM -2.02% | 8.33 nM -0.17% | 100 nM -0.98% | 833.33 nM -3.56% | 10000 nM -1.47%

N#CCC1(n2cc(-c3ncnc4[nH]ccc34)cn2)CN(C2CCN(C(=O)c3ccnc(C(F)(F)F)c3F)CC2)C1 [itacitinib]
inactive: 1 nM 1.05% | 8.33 nM 1.83% | 100 nM 0.96% | 833.33 nM -0.18% | 10000 nM -3.04%

C=CCN1CC[C@]23c4c5ccc(O)c4O[C@H]2C(=O)CC[C@@]3(O)[C@H]1C5
inactive: 1 nM -1.98% | 8.33 nM 1.85% | 100 nM 1.15% | 833.33 nM 3.34% | 10000 nM 0.28%

O=C(Nc1ccc(OC(F)(F)F)cc1)c1sccc1NCc1ccnc2ccccc12
inactive: 1 nM -2.32% | 8.33 nM 3.56% | 100 nM 4.81% | 833.33 nM 4.77% | 10000 nM 5.44%

C[C@]12CC[C@@H]3c4ccc(O)cc4CC[C@H]3[C@@H]1C[C@@H](O)[C@@H]2O [estriol]
inactive: 1 nM 2.04% | 8.33 nM 1.38% | 100 nM -1.95% | 833.33 nM -1.63% | 10000 nM -0.19%

CS(=O)(=O)c1ccc(-c2cnc(NCc3ccco3)n3cnnc23)cc1
inactive: 1 nM 4.45% | 8.33 nM 2.39% | 100 nM 0.36% | 833.33 nM -0.76% | 10000 nM -0.13%

O=C(CC1NCCCC1O)Cn1cnc2cc(Br)c(Cl)cc2c1=O (stereo not given) [halofuginone]
inactive: 1 nM -3.21% | 8.33 nM -1.77% | 100 nM -2.82% | 833.33 nM 12.3% | 10000 nM -13.9%
